Laboratory results published in PubChem BioAssay (NCI).
“And” between values parts separate entries of the source, which are not always exact repeats. Equal entries are not always repeated. This is part of a sample that, as a whole, favours compounds with a hit. Of some 83,000 tested, about 20% had one in any assay.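 For each line, cells grew in 96-well plates with the test compound present at a single concentration for 48 hours.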 Unmarked numbers belong to inactive results. The source made the active and inactive calls. The calls were made as follows: active = growth percent below 10; inactive = the rest.

Key:
Test in all cases: NCI-60 one-dose screen, 48 h (100 = growth as untreated, 0 = no growth, -100 = all killed)
Conditions in all cases: 10 µM unless noted
SR leukemia = system: SR leukemia
OVCAR-8 ovarian = system: OVCAR-8 ovarian
OVCAR-5 ovarian = system: OVCAR-5 ovarian
OVCAR-4 ovarian = system: OVCAR-4 ovarian
SK-OV-3 ovarian = system: SK-OV-3 ovarian
IGROV1 ovarian = system: IGROV1 ovarian
OVCAR-3 ovarian = system: OVCAR-3 ovarian
HS 578T breast = system: HS 578T breast
NCI/ADR-RES ovarian = system: NCI/ADR-RES ovarian
T-47D breast = system: T-47D breast
BT-549 breast = system: BT-549 breast
MDA-MB-435 melanoma = system: MDA-MB-435 melanoma
SW-620 colon = system: SW-620 colon
HCT-116 colon = system: HCT-116 colon
HCC-2998 colon = system: HCC-2998 colon
KM12 colon = system: KM12 colon
MCF7 breast = system: MCF7 breast
RPMI-8226 leukemia = system: RPMI-8226 leukemia

Work on `CC(=O)Nc1cscc1NC(C)=O` yielded a growth (SR leukemia) of 90.1%, a growth (OVCAR-8 ovarian) of 107% and a growth (OVCAR-5 ovarian) of 91.9%. It also gave a growth (OVCAR-4 ovarian) of 100%, a growth (SK-OV-3 ovarian) of 103% and a growth (IGROV1 ovarian) of 99.2%. The growth (OVCAR-3 ovarian) was 102%, the growth (HS 578T breast) was 103% and the growth (NCI/ADR-RES ovarian) was 98.9%. The growth (T-47D breast) was 94.4%, the growth (BT-549 breast) was 90.3% and the growth (MDA-MB-435 melanoma) was 89.1%. The growth (SW-620 colon) was 97.6%, the growth (HCT-116 colon) was 103% and the growth (HCC-2998 colon) was 94.1%. The growth (KM12 colon) was 106%.

`CN1C2C=CC(=O)C1C1C(=O)N(c3ccccc3)C(=O)C12` (stereo not drawn) gave a growth (SR leukemia) of 67.5%, a growth (OVCAR-8 ovarian) of 69.9% and a growth (OVCAR-5 ovarian) of 102%. For the same compound, the growth (OVCAR-4 ovarian) was 76.4%, the growth (SK-OV-3 ovarian) was 105% and the growth (IGROV1 ovarian) was -9.22% (active). It also gave a growth (OVCAR-3 ovarian) of 47.1%, a growth (HS 578T breast) of 77.5% and a growth (NCI/ADR-RES ovarian) of 92.6%. It also gave a growth (T-47D breast) of 68.5%, a growth (BT-549 breast) of 52.9% and a growth (MDA-MB-435 melanoma) of 80.5%. The growth (SW-620 colon) was 37.3%, the growth (MCF7 breast) was 44.5% and the growth (HCT-116 colon) was 35.9%. It also gave a growth (HCC-2998 colon) of 113% and a growth (KM12 colon) of 56.3%.

In the case of `Cc1nc(Nc2ccc(Cl)cc2)c2cnn(-c3ccccc3)c2n1`, the growth (SR leukemia) is reported as 101%, the growth (OVCAR-8 ovarian) is reported as 104% and the growth (OVCAR-5 ovarian) is reported as 108%. For the same compound, the growth (OVCAR-4 ovarian) was 103%, the growth (SK-OV-3 ovarian) was 116% and the growth (IGROV1 ovarian) was 112%. The growth (OVCAR-3 ovarian) was 106%, the growth (HS 578T breast) was 97.9% and the growth (NCI/ADR-RES ovarian) was 98.2%. It also gave a growth (T-47D breast) of 101%, a growth (BT-549 breast) of 102% and a growth (MDA-MB-435 melanoma) of 94.7%. It also gave a growth (SW-620 colon) of 98.4%, a growth (MCF7 breast) of 88.2% and a growth (HCT-116 colon) of 101%. For the same compound, the growth (HCC-2998 colon) was 105% and the growth (KM12 colon) was 106%.

With `O=C(NC(=O)c1ccc(F)c(Cl)c1)NC1CC1` the growth (SR leukemia) was 91.4%, the growth (RPMI-8226 leukemia) was 98% and 102% and the growth (OVCAR-8 ovarian) was 98.8% and 103%. For the same compound, the growth (OVCAR-5 ovarian) was 109% and 105%, the growth (OVCAR-4 ovarian) was 119% and 93.4% and the growth (SK-OV-3 ovarian) was 114% and 105%. For the same compound, the growth (OVCAR-3 ovarian) was 104% and 107%, the growth (HS 578T breast) was 102% and 96.6% and the growth (NCI/ADR-RES ovarian) was 107% and 103%. The growth (BT-549 breast) was 107% and 109%, the growth (MDA-MB-435 melanoma) was 114% and 102% and the growth (SW-620 colon) was 104% and 100%. The growth (HCT-116 colon) was 104% and 105%, the growth (HCC-2998 colon) was 96.2% and 106% and the growth (KM12 colon) was 105% and 101%.

Work on `COc1ccc(/C=N/NC(N)=S)cc1` yielded a growth (SR leukemia) of 107%, a growth (OVCAR-8 ovarian) of 100% and a growth (OVCAR-5 ovarian) of 93.7%. It also gave a growth (OVCAR-4 ovarian) of 89.8%, a growth (SK-OV-3 ovarian) of 106% and a growth (IGROV1 ovarian) of 76.9%. It also gave a growth (OVCAR-3 ovarian) of 111%, a growth (HS 578T breast) of 101% and a growth (NCI/ADR-RES ovarian) of 96.7%. The growth (T-47D breast) was 85.6%, the growth (BT-549 breast) was 104% and the growth (MDA-MB-435 melanoma) was 100%. It also gave a growth (SW-620 colon) of 125%, a growth (MCF7 breast) of 103% and a growth (HCT-116 colon) of 89.3%. The growth (HCC-2998 colon) was 90.7% and the growth (KM12 colon) was 119%.

With `CCCCOC1NC(=O)NC(=O)C1(F)C(=O)OCC` (stereo not drawn) the growth (SR leukemia) was 37.9%, the growth (OVCAR-8 ovarian) was 89.6% and 66.6% and the growth (OVCAR-5 ovarian) was 96.5% and 91.9%. For the same compound, the growth (OVCAR-4 ovarian) was 98.9% and 75.8%, the growth (SK-OV-3 ovarian) was 91.7% and 81.6% and the growth (IGROV1 ovarian) was 103% and 87.6%. For the same compound, the growth (OVCAR-3 ovarian) was 77.3% and 65.7%, the growth (HS 578T breast) was 101% and 115% and the growth (NCI/ADR-RES ovarian) was 93.7% and 77.1%. For the same compound, the growth (T-47D breast) was 80.5% and 74.7%, the growth (MDA-MB-435 melanoma) was 56.9% and 53.4% and the growth (SW-620 colon) was 94.6% and 76.7%. For the same compound, the growth (HCT-116 colon) was 64.5% and 43.6%, the growth (HCC-2998 colon) was 45.5% and 26.1% and the growth (KM12 colon) was 60.2% and 49.4%.

For `Cc1c(Cl)c(C)c(Cc2c(C)c(Cl)c(C)c(Cl)c2O)c(O)c1Cl`, the growth (SR leukemia) was 22.7%, the growth (OVCAR-8 ovarian) was 11.4% and the growth (OVCAR-5 ovarian) was 45.6%. For the same compound, the growth (OVCAR-4 ovarian) was 13.9%, the growth (SK-OV-3 ovarian) was -6.21% (active) and the growth (IGROV1 ovarian) was 38.8%. For the same compound, the growth (OVCAR-3 ovarian) was 5.17% (active), the growth (HS 578T breast) was 12.1% and the growth (NCI/ADR-RES ovarian) was -3.46% (active). For the same compound, the growth (T-47D breast) was 1.53% (active), the growth (BT-549 breast) was 22.6% and the growth (MDA-MB-435 melanoma) was 7.62% (active). The growth (SW-620 colon) was 17.1%, the growth (HCT-116 colon) was 3.19% (active) and the growth (HCC-2998 colon) was 25.7%. For the same compound, the growth (KM12 colon) was 15.7%.
